The source of these data is PubChem BioAssay.

The subject of experiment [1] is PRMT1 (protein arginine N-methyltransferase 1). The experiment in a line: PRMT1 binders on small-molecule microarrays, primary screen, biochemical, small-molecule microarray, 635 nm fluorescence (AID 1088).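 Also: binding of Prmt1 protein to compounds spotted on small-molecule microarray slides.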 The conditions noted are these: small-molecule microarray binding, higher = more signal.
Experiment [2] in a line: yeast growth modulation, basal conditions, primary screen, YJM789 clinical isolate, OD600, 24 h (AID 1089).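 Also: growth of clinical yeast isolate S. cerevisiae YJM 789 seeded 1000 cells per well; test concentration not given here.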 The conditions noted are these: S. cerevisiae YJM789 growth, higher = more signal, called active from +8 up or from −8 down.
Experiment [3] in a line: fission yeast growth modulation, primary screen, strain 972, OD600, 24 h, no modulator (AID 1090).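 Also: basal condition with compound alone and no growth modifier present; test concentration not given here.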 Particulars: S. pombe 972 growth, higher = more signal, called active from +8 up or from −8 down.
Experiment [4] can be described thus: S. cerevisiae growth modulation with rapamycin, primary screen, strain BY4716, OD600, 96 h (AID 1091). Also: test concentration not given here. Particulars: higher = more signal, called active from +8 up or from −8 down.
In experiment [5] the target is Torsin-1A-interacting protein 2 (Homo sapiens) (UniProt Q8NFQ8). The experiment in a line: LULL1 binders on small-molecule microarray, primary screen, cell lysate, human LULL1 lysate, 635/667 nm fluorescence (AID 1092).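 Also: probe is lysate of COS7 cells overexpressing human LULL1; score merges per-feature 667 nm fluorescence with signal-to-noise.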 The conditions noted are these: hLULL1 lysate binding, 635 nm fluorescence, higher = more signal.
Sequence of Torsin-1A-interacting protein 2 (Homo sapiens) (Q8NFQ8 whole entry, looked up): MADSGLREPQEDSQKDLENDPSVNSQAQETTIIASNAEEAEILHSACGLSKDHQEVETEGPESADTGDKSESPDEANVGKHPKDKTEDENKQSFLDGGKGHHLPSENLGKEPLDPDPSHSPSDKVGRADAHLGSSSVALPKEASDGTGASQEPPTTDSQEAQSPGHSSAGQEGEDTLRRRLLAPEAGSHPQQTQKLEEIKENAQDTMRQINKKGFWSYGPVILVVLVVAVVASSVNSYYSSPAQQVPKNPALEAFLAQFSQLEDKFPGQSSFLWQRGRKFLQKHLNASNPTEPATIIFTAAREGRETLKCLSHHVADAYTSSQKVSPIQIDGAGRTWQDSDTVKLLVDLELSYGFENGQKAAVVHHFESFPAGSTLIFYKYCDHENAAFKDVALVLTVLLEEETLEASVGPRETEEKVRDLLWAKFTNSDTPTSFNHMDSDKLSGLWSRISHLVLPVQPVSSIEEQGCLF
Experiment [6] is described as follows: E. coli growth modulation, two-sided OD650, primary screen, E. coli filamentation project, strain DRC41, 24 h (AID 1093).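 Also: MC1000 strain lacking acrAB efflux and sulA so SOS filamentation is blocked; test concentration not given here.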 The conditions noted are these: OD650, 24 h, higher = more signal, called active from +8 up or from −8 down.
Experiment [7] in a line: small-molecule microarray binders of probe aLefty2, primary screen, biochemical, biotinylated probe, 635/667 nm fluorescence (AID 1094).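 Also: score merges spot fluorescence near 667 nm with spot signal-to-noise ratio.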 The conditions noted are these: higher = more signal.
Experiment [8] has as its system Noggin (protein binding on small-molecule microarray). In words: Noggin binders on small-molecule microarray, primary screen, biochemical, 635/667 nm fluorescence (AID 1095).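 Also: score merges 667 nm feature fluorescence with signal to noise over triplicate slides.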 Particulars: 635 nm fluorescence, higher = more signal.
For experiment [9], the target named is Neurogenic locus notch homolog protein 3 (Homo sapiens) (UniProt Q9UM47). In words: NOTCH3 binders on small-molecule microarray, primary screen, biochemical, 635/667 nm fluorescence (AID 1096). The conditions noted are these: NOTCH3 binding, 635 nm fluorescence, higher = more signal.
Sequence of Neurogenic locus notch homolog protein 3 (Homo sapiens) (Q9UM47 whole entry, looked up): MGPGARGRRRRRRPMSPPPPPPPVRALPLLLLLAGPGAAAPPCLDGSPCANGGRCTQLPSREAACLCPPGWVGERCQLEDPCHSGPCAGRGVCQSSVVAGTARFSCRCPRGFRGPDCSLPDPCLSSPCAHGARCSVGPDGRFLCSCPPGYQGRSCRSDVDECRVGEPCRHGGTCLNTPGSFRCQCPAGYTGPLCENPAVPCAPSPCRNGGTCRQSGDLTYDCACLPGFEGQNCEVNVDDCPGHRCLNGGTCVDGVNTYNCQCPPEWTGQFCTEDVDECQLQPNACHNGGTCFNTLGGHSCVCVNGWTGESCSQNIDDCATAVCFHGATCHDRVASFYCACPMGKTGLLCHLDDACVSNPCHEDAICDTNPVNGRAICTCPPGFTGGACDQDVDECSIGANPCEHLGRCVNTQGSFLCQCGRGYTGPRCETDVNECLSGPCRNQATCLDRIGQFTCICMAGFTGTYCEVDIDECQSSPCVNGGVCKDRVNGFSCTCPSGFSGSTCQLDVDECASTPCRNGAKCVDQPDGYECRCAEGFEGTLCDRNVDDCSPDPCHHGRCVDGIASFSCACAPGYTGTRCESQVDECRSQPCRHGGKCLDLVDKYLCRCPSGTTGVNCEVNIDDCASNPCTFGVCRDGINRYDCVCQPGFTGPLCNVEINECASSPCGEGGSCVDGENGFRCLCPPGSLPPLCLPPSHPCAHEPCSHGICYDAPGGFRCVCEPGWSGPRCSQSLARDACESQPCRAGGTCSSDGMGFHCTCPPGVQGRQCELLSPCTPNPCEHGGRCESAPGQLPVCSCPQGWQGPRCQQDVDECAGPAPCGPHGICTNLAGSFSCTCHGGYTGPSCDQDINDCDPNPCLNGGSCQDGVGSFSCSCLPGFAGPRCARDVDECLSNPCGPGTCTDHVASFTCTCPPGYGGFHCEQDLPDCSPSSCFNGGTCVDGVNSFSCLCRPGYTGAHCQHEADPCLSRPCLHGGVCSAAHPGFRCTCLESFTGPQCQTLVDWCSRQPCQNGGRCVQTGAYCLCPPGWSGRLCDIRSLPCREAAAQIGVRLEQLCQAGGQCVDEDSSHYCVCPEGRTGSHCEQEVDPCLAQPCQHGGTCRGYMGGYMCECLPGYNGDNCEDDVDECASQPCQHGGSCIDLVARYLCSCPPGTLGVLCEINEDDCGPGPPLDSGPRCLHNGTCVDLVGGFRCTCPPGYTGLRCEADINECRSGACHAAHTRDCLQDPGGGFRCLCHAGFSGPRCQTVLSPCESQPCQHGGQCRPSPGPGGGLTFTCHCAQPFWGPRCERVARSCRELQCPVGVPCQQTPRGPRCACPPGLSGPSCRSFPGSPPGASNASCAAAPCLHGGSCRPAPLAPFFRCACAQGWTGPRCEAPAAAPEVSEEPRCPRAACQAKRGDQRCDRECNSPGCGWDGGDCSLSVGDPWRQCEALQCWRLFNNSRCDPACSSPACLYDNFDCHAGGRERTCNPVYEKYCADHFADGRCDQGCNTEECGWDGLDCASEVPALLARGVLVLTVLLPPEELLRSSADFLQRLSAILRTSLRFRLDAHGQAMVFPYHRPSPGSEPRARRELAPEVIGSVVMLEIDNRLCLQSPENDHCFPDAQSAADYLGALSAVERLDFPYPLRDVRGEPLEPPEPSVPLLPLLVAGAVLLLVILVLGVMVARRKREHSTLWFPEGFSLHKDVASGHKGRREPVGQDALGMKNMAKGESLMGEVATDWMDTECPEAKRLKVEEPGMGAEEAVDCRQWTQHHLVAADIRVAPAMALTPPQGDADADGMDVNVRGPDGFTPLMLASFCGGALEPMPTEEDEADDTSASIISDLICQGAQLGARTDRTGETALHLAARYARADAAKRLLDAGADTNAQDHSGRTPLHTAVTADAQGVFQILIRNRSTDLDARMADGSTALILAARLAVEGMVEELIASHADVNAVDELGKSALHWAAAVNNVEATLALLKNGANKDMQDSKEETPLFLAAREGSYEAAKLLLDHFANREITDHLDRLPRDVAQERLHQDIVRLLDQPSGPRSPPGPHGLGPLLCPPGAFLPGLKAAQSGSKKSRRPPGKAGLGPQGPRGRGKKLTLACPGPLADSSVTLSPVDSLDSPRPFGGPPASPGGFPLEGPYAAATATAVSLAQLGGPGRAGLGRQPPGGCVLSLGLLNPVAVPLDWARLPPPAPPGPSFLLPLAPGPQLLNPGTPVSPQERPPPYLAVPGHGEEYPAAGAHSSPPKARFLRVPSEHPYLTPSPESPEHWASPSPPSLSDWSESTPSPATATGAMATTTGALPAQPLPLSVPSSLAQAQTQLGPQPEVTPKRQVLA
Experiment [10] can be described thus: small-molecule microarray binders of probe aEGFR, primary screen, biochemical, biotinylated probe, 635/667 nm fluorescence (AID 1097).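 Also: probe is a biotinylated anti-EGFR antibody binding compounds printed on slides; score combines fluorescence near 667 nm and signal to noise of each spot.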 Particulars: higher = more signal.
Experiment [11] has as its system Plasmodium falciparum Sir2 (PF13_0152, Sir2A). In words: pfSir2 binders on small-molecule microarrays, primary screen, biochemical, small-molecule microarray, 635 nm fluorescence (AID 1098).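 Also: score merges spot fluorescence intensity with its signal-to-noise ratio.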 The conditions noted are these: small-molecule microarray binding, fluorescence 635 nm; higher = more signal.
Experiment [12] is described as follows: small-molecule microarray binders of probe aDKK1, primary screen, biochemical, biotinylated probe, 635/667 nm fluorescence (AID 1099).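 Also: score merges 667nm spot fluorescence with signal to noise across triplicate slides; reference of the scale not given here.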 The conditions noted are these: higher = more signal.
A short description of experiment [13]: small-molecule microarray binders of probe aCHRDL2, primary screen, biochemical, biotinylated probe, 635/667 nm fluorescence (AID 1100). Particulars: higher = more signal.
The nature of experiment [14]: splicing luciferase reporter signal modulators, primary screen, spliceosome inhibition project, cell-based, HEK293, splice +/- reporter (AID 1101).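 Also: HEK293 cells carrying a splicing-competent luciferase reporter gene; test concentration not given here.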 The conditions noted are these: luminescence, 24 h, higher = more signal, called active from +8 up or from −8 down. (In general: A reporter such as luciferase makes a cellular process visible.)
Experiment [15] has as its target Fibroblast growth factor 10 (Homo sapiens) (UniProt O15520). In words: FGF10 binders on small-molecule microarrays, primary screen, biochemical, small-molecule microarray, 635 nm fluorescence (AID 1102). The conditions noted are these: FGF10 binding, fluorescence 635 nm, higher = more signal.
Experiment [16] deals with glycogen synthase kinase-3 (GSK3A per assay name; protocol says GSK3B). In words: GSK3 binders on small-molecule microarrays, primary screen, biochemical, small-molecule microarray, 635 nm fluorescence, GSK3A (AID 1103). Also: the record names both GSK3A and GSK3B. The conditions noted are these: small-molecule microarray binding, fluorescence 635 nm; higher = more signal.
The target in experiment [17] is Epidermal growth factor receptor (Homo sapiens) (UniProt P00533). The experiment in a line: EGFR binders on small-molecule microarrays, primary screen, biochemical, small-molecule microarray, 635 nm fluorescence (AID 1104).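 Also: score merges 667 nm emission intensity with spot signal to noise over triplicate slides.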 The conditions noted are these: EGFR binding, higher = more signal.
Sequence of Epidermal growth factor receptor (Homo sapiens) (P00533 whole entry, looked up): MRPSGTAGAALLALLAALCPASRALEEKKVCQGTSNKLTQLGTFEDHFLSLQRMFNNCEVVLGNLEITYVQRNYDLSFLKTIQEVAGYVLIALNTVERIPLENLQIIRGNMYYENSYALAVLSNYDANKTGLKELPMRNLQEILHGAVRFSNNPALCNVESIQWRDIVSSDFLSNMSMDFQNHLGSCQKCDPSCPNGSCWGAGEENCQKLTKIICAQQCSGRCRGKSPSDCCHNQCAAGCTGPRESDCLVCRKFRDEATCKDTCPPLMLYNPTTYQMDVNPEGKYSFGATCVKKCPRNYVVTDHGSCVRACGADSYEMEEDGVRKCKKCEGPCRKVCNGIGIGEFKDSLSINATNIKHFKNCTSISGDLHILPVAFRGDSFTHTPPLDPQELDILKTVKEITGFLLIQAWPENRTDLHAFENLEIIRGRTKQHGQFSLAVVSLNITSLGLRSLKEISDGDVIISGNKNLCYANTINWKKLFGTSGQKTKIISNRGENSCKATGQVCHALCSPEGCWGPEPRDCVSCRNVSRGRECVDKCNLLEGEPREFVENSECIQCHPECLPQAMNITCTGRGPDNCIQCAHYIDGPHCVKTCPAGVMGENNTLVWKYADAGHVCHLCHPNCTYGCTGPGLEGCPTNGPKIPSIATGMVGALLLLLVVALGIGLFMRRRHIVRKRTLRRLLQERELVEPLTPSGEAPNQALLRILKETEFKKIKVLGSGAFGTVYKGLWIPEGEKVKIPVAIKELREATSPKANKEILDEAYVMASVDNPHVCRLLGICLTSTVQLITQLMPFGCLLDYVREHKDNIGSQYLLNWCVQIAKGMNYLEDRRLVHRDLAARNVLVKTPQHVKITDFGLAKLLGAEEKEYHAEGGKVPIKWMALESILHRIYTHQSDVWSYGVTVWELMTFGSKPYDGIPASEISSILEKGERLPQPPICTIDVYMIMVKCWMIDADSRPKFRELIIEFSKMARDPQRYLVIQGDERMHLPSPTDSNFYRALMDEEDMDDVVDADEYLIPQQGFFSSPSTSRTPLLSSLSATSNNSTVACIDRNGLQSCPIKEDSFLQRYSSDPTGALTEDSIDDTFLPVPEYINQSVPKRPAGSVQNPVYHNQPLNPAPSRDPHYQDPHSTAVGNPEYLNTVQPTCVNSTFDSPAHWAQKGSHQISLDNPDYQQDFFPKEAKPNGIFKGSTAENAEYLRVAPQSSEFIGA
The target in experiment [18] is Follistatin-related protein 3 (Homo sapiens) (UniProt O95633). The experiment in a line: FSTL3 binders on small-molecule microarrays, primary screen, biochemical, small-molecule microarray, 635 nm fluorescence (AID 1105).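 Also: score merges emission near 667 nm and signal to noise per printed spot across three slides.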 The conditions noted are these: FSTL3 binding, higher = more signal.
Sequence of Follistatin-related protein 3 (Homo sapiens) (O95633 whole entry, looked up): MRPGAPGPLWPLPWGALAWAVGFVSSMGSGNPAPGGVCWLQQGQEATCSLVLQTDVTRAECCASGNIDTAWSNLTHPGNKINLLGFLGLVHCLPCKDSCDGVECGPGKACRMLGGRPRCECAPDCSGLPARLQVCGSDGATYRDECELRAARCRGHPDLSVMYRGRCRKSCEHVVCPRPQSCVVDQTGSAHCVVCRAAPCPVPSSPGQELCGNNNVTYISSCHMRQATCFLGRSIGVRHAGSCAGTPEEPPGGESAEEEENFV
The target of experiment [19] is Dickkopf-related protein 1 (Homo sapiens) (UniProt O94907). In words: DKK1 binders on small-molecule microarrays, primary screen, biochemical, small-molecule microarray, 635 nm fluorescence scan (AID 1106).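 Also: score merges emission near 667 nm with signal to noise over three replicate slides.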 Particulars: DKK1 binding, higher = more signal.
Sequence of Dickkopf-related protein 1 (Homo sapiens) (O94907 whole entry, looked up): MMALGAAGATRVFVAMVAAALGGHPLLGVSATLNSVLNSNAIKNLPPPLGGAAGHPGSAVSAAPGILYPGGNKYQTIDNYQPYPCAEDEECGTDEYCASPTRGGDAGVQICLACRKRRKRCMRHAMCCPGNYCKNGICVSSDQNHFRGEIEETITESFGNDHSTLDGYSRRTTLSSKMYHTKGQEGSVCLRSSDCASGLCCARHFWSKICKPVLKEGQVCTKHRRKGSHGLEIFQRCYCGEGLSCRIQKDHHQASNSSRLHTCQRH
Experiment [20] concerns Inhibin beta A chain (activin A). In words: INHBA (activin A) binders on microarrays, primary screen, biochemical, small-molecule microarray, 635 nm fluorescence scan (AID 1107).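 Also: mouse activin A protein probed at 4.33 µg/mL on printed slides; score merges bound-protein fluorescence near 667 nm with spot signal-to-noise.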 The conditions noted are these: small-molecule microarray binding, higher = more signal.

The structures appear in SMILES notation. Active and inactive are the calls of the source.

Sequence of Fibroblast growth factor 10 (Homo sapiens) (O15520 whole entry, looked up): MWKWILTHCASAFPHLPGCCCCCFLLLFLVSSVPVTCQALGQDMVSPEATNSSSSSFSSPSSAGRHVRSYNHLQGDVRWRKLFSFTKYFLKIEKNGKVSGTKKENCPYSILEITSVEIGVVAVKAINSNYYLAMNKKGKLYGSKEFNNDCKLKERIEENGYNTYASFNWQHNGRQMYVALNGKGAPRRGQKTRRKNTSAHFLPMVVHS

Turning to `O=C1OCC=C[C@H]2OC34C=CCN(c5ccc(Cl)cc5)C(=O)[C@H]3N(CCCO)C(=O)[C@@H]4[C@@H]12` (stereo not given in full), the composite z-score is 0.631 in [1]; 2.56 in experiment [5]; -0.0783 in experiment [7]; -0.996 in experiment [8]; -0.478 in experiment [9]; -0.28 in experiment [10]. The composite z-score was -0.0096 in [11]; -0.477 in experiment [12]; 0.673 in experiment [13]; -0.742 in [15]; -1.19 in experiment [16]; -0.781 in [17]. In addition, the figures for the composite z-score in experiment [18], in experiment [19] and in experiment [20] were -0.551, -1.32 and 1.23, respectively. The z-score is 0.0783 (inactive) in experiment [2]; -0.252 (inactive) in [3]; 0.0814 (inactive) in experiment [4]; 1.3 (inactive) in experiment [6]; -0.915 (inactive) in [14].
As for `C=CCC(OC(C)=O)[C@@H]1[C@@H](N(Cc2ccc(-c3ccccc3)cc2)C(=O)c2ccc(C)cc2)c2cc(OCCCO)ccc2N1C(=O)c1ccc2ccccc2n1` (stereo not given in full), the composite z-score was -0.11 in experiment [1]; 0.209 in experiment [5]; 0.407 in experiment [7]; -0.267 in [8]; -0.197 in [9]; -0.0836 in experiment [10]. The composite z-score was -0.124 in experiment [11]; -0.053 in experiment [12]; 0.529 in [13]; -0.0241 in experiment [15]; -0.609 in experiment [16]; -0.236 in experiment [17]. The composite z-score is -0.374 in experiment [18], -0.144 in experiment [19] and 1.39 in experiment [20]. The z-score in experiment [2] is -2.47 (inactive); in experiment [3], -0.772 (inactive); in experiment [4], -1.15 (inactive); in experiment [6], 1.95 (inactive); in experiment [14], -1.84 (inactive).
Regarding `C=CCNC(=O)[C@H]1[C@@H]2C(=O)O[C@@H](c3ccccc3)[C@@H](c3ccccc3)N2[C@@H](c2ccc(O)cc2)[C@]12C(=O)Nc1ccc(C#Cc3ccc(OC)cc3)cc12`, the composite z-score in [1] came out at 1.49; in [5], 2.86; in experiment [7], 0.369; in experiment [8], 0.41; in [9], 1.12; in experiment [10] it was 0.469. The composite z-score stood at 1.53 in experiment [11]; 0.257 in experiment [12]; 0.536 in experiment [13]; 0.782 in experiment [15]; 1.23 in experiment [16]; 0.728 in experiment [17]. In addition, the composite z-score in [18] was 1.21; in experiment [19] it was 0.94; in experiment [20], -0.13. The z-score in experiment [2] was -0.209 (inactive); in experiment [3], 1.14 (inactive); in experiment [4] it was 0.832 (inactive); in experiment [6], -0.451 (inactive); in experiment [14] it was 0.338 (inactive).
As to `COc1ccc([Si](C)(C)[C@@H]2[C@@H](CCO)O[C@]3(C(=O)N(Cc4cccc(N5CCCCC5=O)c4)c4ccccc43)[C@H]2C)cc1`, the composite z-score in [1] was 1.56; in [5], 2.54; in experiment [7], -0.0915; in [8], 1.22; in [9] it was 1.09; in [10], -0.0442. Also, the composite z-score in experiment [11] was 1.06; in experiment [12] it was -0.0212; in experiment [13], 0.113; in experiment [15] it was 1.04; in experiment [16] it was 0.971; in [17], 0.319. The results for the composite z-score in experiment [18], in experiment [19] and in experiment [20] were 1, 0.404 and 0.764, respectively. Further, the z-score in experiment [2] was 2.34 (inactive); in experiment [3] it was -0.486 (inactive); in [4], 5.16 (inactive); in [6], -0.0838 (inactive); in experiment [14], -2.96 (inactive).
Regarding `COc1cc2c(cc1O)C(c1ccc(CN3CCCC3)cc1)N(Cc1sc3ccccc3c1Cl)CC2` (stereo not given), the composite z-score in experiment [1] worked out at 1.13; in experiment [5] it was 1.93; in experiment [7], 0.157; in [8], 0.369; in experiment [9], 0.202; in experiment [10], 0.0475. In addition, the composite z-score was 1.41 in [11]; 0.0829 in [12]; 0.234 in experiment [13]; 0.514 in [15]; -0.111 in experiment [16]; 0.521 in experiment [17]. The composite z-score in experiment [18] was 0.988; in experiment [19], 1.12; in experiment [20], 1.35. In addition, the z-score was -1.43 (inactive) in [2]; -17.7 (active) in experiment [3]; -1.1 (inactive) in experiment [4]; 0.504 (inactive) in [6]; -0.478 (inactive) in [14].
As to `COC(=O)[C@@]1(Cc2ccc(OC)cc2)[C@H]2c3cc(C(=O)N(C)C)n(CCSCCO)c3C[C@H]2CN1C(=O)c1ccccc1`, the composite z-score was determined as 0.359 in [1]; 3.53 in experiment [5]; 0.162 in [7]; 0.281 in experiment [8]; 1.13 in [9]; 0.31 in [10]. Besides, the composite z-score is 0.403 in experiment [11]; 1.14 in experiment [12]; 1.16 in experiment [13]; 0.448 in experiment [15]; 0.528 in experiment [16]; -0.263 in experiment [17]. In addition, the values for the composite z-score in experiment [18], in [19] and in experiment [20] were 0.413, -0.796 and 0.737, respectively. Moreover, the z-score in [2] is -0.526 (inactive); in experiment [3], 0.271 (inactive); in [4], -0.251 (inactive); in [6], -0.209 (inactive); in experiment [14], -2.69 (inactive).
